According to PubChem BioAssay (Tox21):
Values joined by “and” are separate entries in the source; they are usually repeats but may differ in a detail not shown here. Equal entries are not always repeated. Results filed as inconclusive are left out. Active and inactive are the calls of the source. Unless noted, calls follow the shape of the full dose curve.

Target: Nuclear receptor ROR-gamma (Homo sapiens) (UniProt P51449)
Assay: qHTS assay to identify small molecule antagonists of the retinoid-related orphan receptor gamma (ROR-gamma) signaling pathway (AID 1159521; active = well fitted inhibition curve with a large enough effect in the repeat runs; also: nearly all actives have a fitted effect of over 50% in size; also: potency is read from the fitted curve at half-maximal effect;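 as to activity change, negative = inhibition: CHO cells with doxycycline inducible ROR-gamma driving an RORE luciferase reporter; top concentration of the series differs between compounds; % is scaled to controls: 0 for no effect and ±100 for the full control effect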)
Conditions: Tet-on RORgamma CHO cells, RORE-luciferase, 16 h; series mostly up to 92.4 µM; activity change, negative = inhibition: at the top concentration
Procedure, shortened: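 CHO Tet-on RORγ, RORE-luc reporter. Cpd 2 h pre-incubation, then dox hyclate 1 uM final, 16 h, 37 C/5% CO2. ONE-Glo luminescence; decrease = antagonist.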

SMILES	activity change, negative = inhibition	Potency
CO[Si](CCCNCCNCCN)(OC)OC	-23.8% (inactive)	–
CCc1ccc(C)nc1	5.6% (inactive)	–
Cc1cc(=O)[nH]c(=O)[nH]1	13.3% (inactive)	–
CS(C)(=O)=O	5.99% (inactive)	–
CCCCCCCCC(C)=O	-2.98% (inactive)	–
NC(=O)c1nc(-c2cccc(-c3cc(F)ccc3OCC(F)(F)C(F)(F)F)c2)n[nH]1	–	34.4 µM (active)
NCCCCCCNCCCCCCN	-16.8% (inactive)	–
CCCCCCCCCCOCC(O)CN (configuration not stated)	–	26.6 µM (active)
Cc1cnccn1	-9.03% (inactive)	–
CC(COC(=O)c1ccccc1)OC(=O)c1ccccc1 (configuration not stated)	0.895% (inactive)	–
CC(C)=CCCC(C)CCOC(=O)C(C)C (configuration not stated)	-2.76% (inactive)	–
O=S(O)O	7.25% [at 19 µM] (inactive)	–
C=C(C)CCCC	4.44% (inactive)	–
COc1ccc2sc(C(=O)Nc3nnn[nH]3)c(OC(C)C)c2c1	–	12.1 µM (active)
OCCCCl	4.6% (inactive)	–
COc1ccc(C#N)cc1	0.615% (inactive)	–
CN(C)c1ccc(N=NS(=O)(=O)O)cc1	–	4.33 µM (active)
CCOB(OCC)OCC	8.65% (inactive)	–
O=S(=O)(O)c1cc(S(=O)(=O)O)c2ccc3c(S(=O)(=O)O)cc(S(=O)(=O)O)c4ccc1c2c43	12.6% [at 19 µM] (inactive)	–
c1cc[nH]c1	0.412% (inactive)	–
CC1(C)C(=O)N(CO)C(=O)N1CO	5.71% (inactive)	–
CCCSS/C(CCO)=C(\C)N(C=O)Cc1cnc(C)nc1N	72.9% [at 42.5 µM] (inactive)	–
CCO[Si](C)(C)OCC	8.93% (inactive)	–
Oc1ccc(-c2ccccc2)c(Cl)c1	23.1% (inactive)	–
O=c1cccc[nH]1	3.33% (inactive)	–
CC(C)=CCCC(C)O (configuration not stated)	-12.1% (inactive)	–
Clc1ccc(C(Cn2ccnc2)OCc2ccsc2Cl)c(Cl)c1 (configuration not stated)	–	23.7 µM (active)

Tested on: not listed separately
Assay: qHTS assay to identify small molecule agonists of the AP-1 signaling pathway - cell viability counter screen (AID 1159525); also: nearly all actives have a fitted effect of over 55% in size; also: potency is read from the fitted curve at half-maximal effect
Conditions: ME-180 AP-1-bla cells viability, ATP luminescence, 5 h; series mostly up to 76.8 µM; viability change, negative = cytotoxic: at the top concentration
Procedure, shortened: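 Intracellular ATP by Cell Titer Glo luminescence (30 min, RT) in the same ME-180 AP-1-bla wells after the 5 h compound exposure at 37 °C. Normalised to tetra n-octyl ammonium bromide and DMSO controls.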

SMILES	viability change, negative = cytotoxic	Potency
CO[Si](CCCNCCNCCN)(OC)OC	-4.41% (inactive)	–
CCc1ccc(C)nc1	-1.61% (inactive)	–
Cc1cc(=O)[nH]c(=O)[nH]1	0.546% (inactive)	–
CS(C)(=O)=O	0.64% (inactive)	–
CCCC(CC)CCCCCCCN (configuration not stated)	-23.7% (inactive)	–
CCCCCCCCC(C)=O	3.95% (inactive)	–
O=Nc1ccc(NO)cc1	19% (inactive)	–
NCCCCCCNCCCCCCN	1.38% (inactive)	–
Cc1cnccn1	1.04% (inactive)	–
CC(COC(=O)c1ccccc1)OC(=O)c1ccccc1 (configuration not stated)	-0.79% (inactive)	–
CC(C)=CCCC(C)CCOC(=O)C(C)C (configuration not stated)	-0.328% (inactive)	–
O=S(O)O	5.55% [at 15.8 µM] (inactive)	–
C=C(C)CCCC	2.73% (inactive)	–
COc1ccc2sc(C(=O)Nc3nnn[nH]3)c(OC(C)C)c2c1	-11.8% (inactive)	–
OCCCCl	-8.44% (inactive)	–
COc1ccc(C#N)cc1	2.25% (inactive)	–
CCOB(OCC)OCC	-6.38% (inactive)	–
O=S(=O)(O)c1cc(S(=O)(=O)O)c2ccc3c(S(=O)(=O)O)cc(S(=O)(=O)O)c4ccc1c2c43	-1.68% [at 15.8 µM] (inactive)	–
c1cc[nH]c1	0.525% (inactive)	–
CC1(C)C(=O)N(CO)C(=O)N1CO	1.13% (inactive)	–
CCO[Si](C)(C)OCC	-5.3% (inactive)	–
Cc1ccc(-n2[nH]c(C)c(N=Nc3cccc(-c4cccc(C(=O)O)c4)c3O)c2=O)cc1C	–	26.8 µM (active)
CCCCC(CC)COC(=O)c1ccc(O)cc1 (configuration not stated)	–	24.5 µM (active) and 49 µM (active)
O=c1cccc[nH]1	1.71% (inactive)	–
CC(C)(C)c1cc(/C=C2\SC(=N)NC2=O)cc(C(C)(C)C)c1O	-25.4% (inactive)	–
CC(C)=CCCC(C)O (configuration not stated)	0.31% (inactive)	–
CCCCCCC(C)OC(=O)COc1nc(F)c(Cl)c(N)c1Cl (configuration not stated)	–	49 µM (active)

Tested on: not listed separately
Assay: qHTS assay to identify small molecule agonists of the AP-1 signaling pathway (AID 1159526); also: % is scaled to controls: 0 for no effect and ±100 for the full control effect
Conditions: ME-180 (cervical carcinoma) AP-1-bla reporter, beta-lactamase FRET ratio, 5 h; series mostly up to 76.8 µM; activation: at the top concentration

SMILES	activation
CO[Si](CCCNCCNCCN)(OC)OC	1.52% (inactive)
CCc1ccc(C)nc1	20.8% (inactive)
Cc1cc(=O)[nH]c(=O)[nH]1	-10% (inactive)
CS(C)(=O)=O	-8.58% (inactive)
CCCCCCCCC(C)=O	-3.69% (inactive)
NCCCCCCNCCCCCCN	4.22% (inactive)
CCCCCCCCCCOCC(O)CN (configuration not stated)	-7.91% [at 35.3 µM] (inactive)
Cc1cnccn1	-9.8% (inactive)
CC(COC(=O)c1ccccc1)OC(=O)c1ccccc1 (configuration not stated)	3.55% (inactive)
CC(C)=CCCC(C)CCOC(=O)C(C)C (configuration not stated)	-6.87% (inactive)
O=S(O)O	2.22% [at 15.8 µM] (inactive)
C=C(C)CCCC	-7.24% (inactive)
OCCCCl	-8.27% (inactive)
COc1ccc(C#N)cc1	-8.85% (inactive)
CN(C)c1ccc(N=NS(=O)(=O)O)cc1	0.473% (inactive)
CCOB(OCC)OCC	11.5% (inactive)
O=S(=O)(O)c1cc(S(=O)(=O)O)c2ccc3c(S(=O)(=O)O)cc(S(=O)(=O)O)c4ccc1c2c43	-3.16% [at 15.8 µM] (inactive)
c1cc[nH]c1	-4.72% (inactive)
CC1(C)C(=O)N(CO)C(=O)N1CO	4.07% (inactive)
CCCSS/C(CCO)=C(\C)N(C=O)Cc1cnc(C)nc1N	-1.83% [at 35.3 µM] (inactive)
CCO[Si](C)(C)OCC	-3.05% (inactive)
O=c1cccc[nH]1	-10.3% (inactive)
CC(C)=CCCC(C)O (configuration not stated)	-9.33% (inactive)

Target: Retinoic acid receptor RXR-alpha (Homo sapiens) (UniProt P19793)
Sequence (P19793 whole entry, looked up): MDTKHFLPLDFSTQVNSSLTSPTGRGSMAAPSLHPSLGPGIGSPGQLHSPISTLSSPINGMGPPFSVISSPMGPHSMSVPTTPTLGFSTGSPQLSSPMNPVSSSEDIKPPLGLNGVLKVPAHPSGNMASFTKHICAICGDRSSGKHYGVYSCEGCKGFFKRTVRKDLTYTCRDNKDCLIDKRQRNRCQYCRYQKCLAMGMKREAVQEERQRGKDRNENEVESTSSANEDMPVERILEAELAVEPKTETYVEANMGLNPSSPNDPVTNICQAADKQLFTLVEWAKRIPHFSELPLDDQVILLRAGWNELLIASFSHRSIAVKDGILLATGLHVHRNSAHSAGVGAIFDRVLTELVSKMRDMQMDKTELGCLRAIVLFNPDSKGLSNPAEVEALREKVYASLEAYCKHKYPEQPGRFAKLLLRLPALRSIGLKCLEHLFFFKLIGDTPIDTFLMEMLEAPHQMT
Assay: qHTS assay to identify small molecule agonists of the RXR signaling pathway (AID 1159527); also: % is scaled to controls: 0 for no effect and ±100 for the full control effect; nearly all actives have a fitted effect of over 35% in size
Conditions: HEK293T RXRa-UAS-bla, beta-lactamase ratio, 16 h; series mostly up to 76.8 µM; activation: at the top concentration
Procedure, shortened: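 Read-out: beta-lactamase FRET ratio (405 nm excitation, 460 and 530 nm emission) after 2 hr substrate loading at room temperature. Cells were RXR-alpha-UAS-bla HEK 293T treated with compounds for 16 hr in 2% charcoal-stripped FBS medium.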

SMILES	activation
CO[Si](CCCNCCNCCN)(OC)OC	-0.0537% (inactive)
CCc1ccc(C)nc1	2.28% (inactive)
Cc1cc(=O)[nH]c(=O)[nH]1	-1.25% (inactive)
CS(C)(=O)=O	-0.548% (inactive)
CCCCCCCCC(C)=O	4.41% (inactive)
NCCCCCCNCCCCCCN	-1.12% (inactive)
Cc1cnccn1	0.971% (inactive)
CC(COC(=O)c1ccccc1)OC(=O)c1ccccc1 (configuration not stated)	-18.5% (inactive)
CC(C)=CCCC(C)CCOC(=O)C(C)C (configuration not stated)	-9.71% (inactive)
O=S(O)O	-2.24% [at 15.8 µM] (inactive)
C=C(C)CCCC	6.27% (inactive)
OCCCCl	2.11% (inactive)
COc1ccc(C#N)cc1	-4.05% (inactive)
CCOB(OCC)OCC	-0.175% (inactive)
O=S(=O)(O)c1cc(S(=O)(=O)O)c2ccc3c(S(=O)(=O)O)cc(S(=O)(=O)O)c4ccc1c2c43	-3.71% [at 15.8 µM] (inactive)
c1cc[nH]c1	0.0374% (inactive)
CC1(C)C(=O)N(CO)C(=O)N1CO	-6.68% (inactive)
CCO[Si](C)(C)OCC	-5.13% (inactive)
O=c1cccc[nH]1	0.742% (inactive)
CC(C)=CCCC(C)O (configuration not stated)	5.48% (inactive)
